The nature of test [1]: qHTS assay to identify small molecule agonists of the estrogen receptor alpha (ER-alpha) signaling pathway in the presence of an antagonist - cell viability counter screen (AID 1259386).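 Note: series mostly up to about 92 µM; cells exposed to compounds for 22 h at 37 °C before the viability read; nearly all actives have a fitted effect of over 30% in size.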 The method in brief: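 VM7Luc4E2 cells (endogenous full-length ER-alpha, 4×ERE-luciferase) were held 5 days in phenol red-free medium with 10% charcoal-stripped FBS, plated, then given 10.0nM ICI-182,780 and compounds at 15 concentrations for 22hr at 37C; viability read by CellTiter-Fluor fluorescence.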

Test [2] concerns the target Progesterone receptor (Homo sapiens) (UniProt P06401). The test can be described thus: qHTS assay to identify small molecule agonists of the progesterone receptor (PR) signaling pathway (AID 1346784; calls by dose curve; note: nearly all actives have a fitted effect of over 30% in size). An outline of the steps:
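PR-UAS-bla HEK 293T cells carrying a UAS-driven beta-lactamase reporter were seeded in medium with 2% charcoal-stripped FBS, preincubated 6 hr at 37C, then exposed to compounds in DMSO for 16 hr; agonism was read by LiveBLAzer B/G FRET fluorescence.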

Test [3] shares this target. The test can be described thus: qHTS assay to identify small molecule antagonists of the progesterone receptor (PR) signaling pathway (AID 1346795; active = well fitted inhibition curve with a large enough effect in the signal ratio in the repeat runs, not every such curve was filed as active; the % refers to the signal ratio). The method in brief:
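PR-UAS-bla HEK293T cells carrying a UAS-driven beta-lactamase reporter were plated in medium with 2% charcoal-stripped FBS and rested 6 hr at 37C. Compounds were added with 1 nM R5020 (final) for 16 hr, then FRET substrate loaded 2 hr at room temperature.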

A short description of test [4]: qHTS assay to identify small molecule agonists of the progesterone receptor (PR) signaling pathway - cell viability counter screen (AID 1346799; calls by dose curve; note: nearly all actives have a fitted effect of over 45% in size). An outline of the steps:
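PR-UAS-bla HEK293T cells, 3,000 per well in medium with 2% charcoal-stripped FBS, were preincubated 6 hr at 37C, then exposed to compounds for 16 hr; viability was read as CellTiter-Glo luminescence after 30 min at room temperature.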

A short description of test [5]: qHTS assay to identify small molecule antagonists of the TGF-beta/Smad signaling pathway - cell viability counter screen (AID 1346824). Note: nearly all actives have a fitted effect of over 50% in size. An outline of the steps: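 SBE-bla HEK 293T cells, incubated overnight, then compound plus 0.25 ng/mL TGF-beta1 (stock added) for 5 hr at 37 C. Viability was read in the same wells by CellTiter-Glo luminescence after 30 min at room temperature.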

Test [6] is described as follows: qHTS assay to identify small molecule agonists of the TGF-beta/Smad signaling pathway - cell viability counter screen (AID 1346829). Note: top concentration of the series differs between compounds; nearly all actives have a fitted effect of over 45% in size. An outline of the steps:
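Tox21 qHTS format: SBE-bla HEK 293T cells treated with DMSO-dissolved compounds for 5 hr; CellTiter-Glo luminescence after 30 min at room temperature.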

A short description of test [7]: qHTS assay to identify small molecule agonists of the TGF-beta/Smad signaling pathway (AID 1346859; active = well fitted activation curve with a large enough effect in the signal ratio in the repeat runs, not every such curve was filed as active; the % refers to the signal ratio; note: series mostly up to about 77 µM). The method in brief:
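HEK 293T cells stably carrying a beta-lactamase reporter driven by the Smad binding element were seeded overnight, exposed to DMSO-dissolved compounds for 5 hr at 37 C, 5% CO2, then loaded with FRET substrate for 2 hr at room temperature.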

The target of test [8] is Thyrotropin-releasing hormone receptor (Homo sapiens) (UniProt P34981). The test can be described thus: qHTS assay to identify small molecule antagonists of the thyrotropin-releasing hormone receptor (TRHR) signaling pathway (AID 1346877; active = well fitted inhibition curve with a large enough effect in the repeat runs, not every such curve was filed as active; note: series mostly up to about 51 µM). An outline of the steps: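 TRHR-expressing HEK293 cells were seeded, cultured 18 h at 37 °C, then loaded with calcium dye for 2 h. Compounds were pre-incubated 5 min at room temperature before 1 nM TRH (final) was added, and kinetic fluorescence was recorded for 3 min.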

The target is the same in test [9]. The test can be described thus: qHTS assay to identify small molecule agonists of the thyrotropin-releasing hormone receptor (TRHR) signaling pathway (AID 1346891; calls by dose curve; note: series mostly up to about 58 µM). The method in brief:
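TRHR-expressing HEK293 cells were plated 18 h at 37 °C/5% CO2, loaded with calcium dye 2 h at 37 °C, then given compound in DMSO; fluorescence was read kinetically for 3 min at 1 s intervals.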

Test [10] can be described thus: Human pregnane X receptor (PXR) small molecule agonists, qHTS cell viability counter screen (AID 1346977). Note: nearly all actives have a fitted effect of over 50% in size. An outline of the steps:
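PXR-Luc HepG2 cells in medium with 5% charcoal-stripped FBS were pre-incubated 5hr, then exposed to compounds for 24hr at 37C. Viability was read in the same wells by CellTiter-Fluor fluorescence, reagent added after 23hr with a 1hr incubation.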

Test [11] can be described thus: Caspase-3/7 induction in HepG2 cells by small molecules, qHTS assay (AID 1346978). Note: nearly all actives have a fitted effect of over 15% in size. An outline of the steps: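 Wild-type HepG2 cells, 2,000/well, settled 5 hr at 37 C and 5% CO2, then compound-treated for 17 hr; caspase-3/7 activity read by luminescent Caspase-Glo 3/7 after 30 min at room temperature.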
A short description of test [12]: Caspase-3/7 induction in CHO-K1 cells by small molecules, qHTS cell viability counter screen (AID 1346979). Note: nearly all actives have a fitted effect of over 35% in size. An outline of the steps: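 Wild-type CHO-K1 cells were seeded at 1,500 per well, rested 5hr at 37 C, then exposed to compounds in DMSO. After 16hr, CellTiter-Fluor reagent was added and fluorescence read 1hr later as the viability measure.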
Test [13] can be described thus: Caspase-3/7 induction in CHO-K1 cells by small molecules, qHTS assay (AID 1346980). Note: nearly all actives have a fitted effect of over 15% in size. An outline of the steps:
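Wild-type CHO-K1 cells exposed to compounds for 17hr at 37 C, 5% CO2. Caspase-3/7 activity then measured by Caspase-Glo 3/7 luminescence after 30min at room temperature.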

A short description of test [14]: Caspase-3/7 induction in HepG2 cells by small molecules, qHTS cell viability counter screen (AID 1346981). Note: series mostly up to about 92 µM; nearly all actives have a fitted effect of over 30% in size. An outline of the steps:
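Wild-type HepG2 cells (2,000/well) were allowed to settle for 5 hr at 37 C, 5% CO2, then dosed with compounds in DMSO by pin transfer. After 16 hr at 37 C, CellTiter-Fluor was added and fluorescence read 1 hr later.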

For test [15], the target named is Nuclear receptor subfamily 1 group I member 2 (Homo sapiens) (UniProt O75469). The test can be described thus: Human pregnane X receptor (PXR) small molecule agonists, qHTS assay (AID 1346982). Note: nearly all actives have a fitted effect of over 35% in size. Note: potency is the fitted concentration of half-maximal effect. The method in brief: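 PXR-Luc HepG2 cells (CYP3A4 promoter-driven luciferase) were seeded in medium with 5% charcoal-stripped FBS, left 5 hr at 37 C, then exposed to compounds in DMSO for 24 hr. Luminescence was read after ONE-Glo addition.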

The target in test [16] is Nuclear receptor subfamily 1 group I member 2 (Rattus norvegicus) (UniProt Q9R1A7). The test can be described thus: Rat pregnane X receptor (rPXR) activation by small molecules, qHTS assay (AID 1346983). Note: nearly all actives have a fitted effect of over 20% in size. The following applies: rPXR luciferase reporter cells, One-Glo luminescence, 24 h; hits give high values. The method in brief: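 Cell-based rPXR activation assay: rPXR cells, 2,000 per well, rested 5hr at 37 C, then exposed to compounds in DMSO for 24 hr at 37 C. Luciferase activity read by One-Glo luminescence after 30 min at room temperature.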

Test [17] concerns the target Nuclear receptor subfamily 1 group I member 2 (Homo sapiens) (UniProt O75469). The test can be described thus: CYP3A4 induction through human pregnane X receptor (PXR) by small molecules, qHTS assay (AID 1346984). Note: nearly all actives have a fitted effect of over 40% in size. The method in brief:
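DPX-2 cells (HepG2 co-transfected with PXR and CYP3A4 promoter-luciferase) treated with compounds 24 h at 37C; luciferin-IPA CYP3A4 substrate 3uM final added for 3 h, then One-Glo; luminescence read. qHTS format.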

Test [18] has the same target. The test can be described thus: Human pregnane X receptor (PXR) activation by small molecules, qHTS assay (AID 1346985). Note: nearly all actives have a fitted effect of over 40% in size. An outline of the steps: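 DPX-2 cells (HepG2 co-transfected with a PXR response element and a CYP3A4-promoter luciferase construct) were seeded at 2,000 per well, rested 5 hr at 37C, then exposed to DMSO-dissolved compounds for 24 hr. Activation was read as luciferase luminescence.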

Test [19] addresses Acetylcholinesterase (Homo sapiens) (UniProt P22303). The test can be described thus: Acetylcholinesterase (AChE) small molecule antagonists: colormetric cell-based qHTS assay (AID 1347395; calls by dose curve; note: nearly all actives have a fitted effect of over 30% in size). The method in brief:
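SH-SY5Y cells, plated overnight at 37 C, were exposed to compounds for 30 min at 37 C and 5% CO2. Acetylthiocholine plus DTNB was then added, and thiocholine from endogenous AChE was quantified colorimetrically after 90 min at 37 C.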

A short description of test [20]: qHTS assay to identify small molecule antagonists of the progesterone receptor (PR) signaling pathway - cell viability counter screen (AID 1346798). Note: series mostly up to about 92 µM; nearly all actives have a fitted effect of over 50% in size. An outline of the steps:
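PR-UAS-bla HEK293T cells in medium with 2% charcoal-stripped FBS were treated with compounds plus R5020 for 16 hr at 37C. Cell viability was then read by CellTiter-Glo luminescence after 30 min at room temperature in the same wells.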

The structures appear in SMILES notation. A number with no mark means an inactive call. Results filed as inconclusive are left out. Active and inactive are the calls of the source. Unless noted, calls come from the whole dose curve; as a rule, active = well fitted curve in the direction sought with a large enough effect in the repeat runs; inconclusive = weak or mixed curves; inactive = no such curve, though single readings can be large; an effect the other way counts as inactive or inconclusive.
% is set by controls: 0 for no effect and ±100 for the full control effect.

Sequence of Progesterone receptor (Homo sapiens) (P06401 whole entry, looked up): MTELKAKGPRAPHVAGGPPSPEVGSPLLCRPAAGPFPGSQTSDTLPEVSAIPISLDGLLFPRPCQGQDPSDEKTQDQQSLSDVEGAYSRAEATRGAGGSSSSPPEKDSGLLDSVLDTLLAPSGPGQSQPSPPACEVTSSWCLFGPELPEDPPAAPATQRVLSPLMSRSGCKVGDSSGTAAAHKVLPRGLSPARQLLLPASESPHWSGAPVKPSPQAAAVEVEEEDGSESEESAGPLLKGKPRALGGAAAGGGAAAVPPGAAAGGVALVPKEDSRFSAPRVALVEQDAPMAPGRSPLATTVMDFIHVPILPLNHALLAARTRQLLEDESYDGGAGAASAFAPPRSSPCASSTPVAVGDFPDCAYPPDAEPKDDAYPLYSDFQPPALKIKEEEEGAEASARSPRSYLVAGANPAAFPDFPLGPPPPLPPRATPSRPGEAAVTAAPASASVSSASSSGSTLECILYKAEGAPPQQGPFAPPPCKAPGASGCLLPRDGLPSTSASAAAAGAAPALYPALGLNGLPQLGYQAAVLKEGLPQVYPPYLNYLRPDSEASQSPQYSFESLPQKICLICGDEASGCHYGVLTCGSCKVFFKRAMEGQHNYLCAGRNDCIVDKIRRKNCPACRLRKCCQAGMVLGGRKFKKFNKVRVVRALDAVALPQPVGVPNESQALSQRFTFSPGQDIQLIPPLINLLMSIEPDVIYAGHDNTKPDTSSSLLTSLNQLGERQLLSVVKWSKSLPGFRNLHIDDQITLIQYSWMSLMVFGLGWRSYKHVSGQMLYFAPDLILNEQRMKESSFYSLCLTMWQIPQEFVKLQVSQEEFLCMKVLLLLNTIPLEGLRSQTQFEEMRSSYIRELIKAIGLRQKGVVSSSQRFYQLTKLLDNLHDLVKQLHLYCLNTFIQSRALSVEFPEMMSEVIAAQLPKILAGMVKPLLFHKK
Sequence of Acetylcholinesterase (Homo sapiens) (P22303 whole entry, looked up): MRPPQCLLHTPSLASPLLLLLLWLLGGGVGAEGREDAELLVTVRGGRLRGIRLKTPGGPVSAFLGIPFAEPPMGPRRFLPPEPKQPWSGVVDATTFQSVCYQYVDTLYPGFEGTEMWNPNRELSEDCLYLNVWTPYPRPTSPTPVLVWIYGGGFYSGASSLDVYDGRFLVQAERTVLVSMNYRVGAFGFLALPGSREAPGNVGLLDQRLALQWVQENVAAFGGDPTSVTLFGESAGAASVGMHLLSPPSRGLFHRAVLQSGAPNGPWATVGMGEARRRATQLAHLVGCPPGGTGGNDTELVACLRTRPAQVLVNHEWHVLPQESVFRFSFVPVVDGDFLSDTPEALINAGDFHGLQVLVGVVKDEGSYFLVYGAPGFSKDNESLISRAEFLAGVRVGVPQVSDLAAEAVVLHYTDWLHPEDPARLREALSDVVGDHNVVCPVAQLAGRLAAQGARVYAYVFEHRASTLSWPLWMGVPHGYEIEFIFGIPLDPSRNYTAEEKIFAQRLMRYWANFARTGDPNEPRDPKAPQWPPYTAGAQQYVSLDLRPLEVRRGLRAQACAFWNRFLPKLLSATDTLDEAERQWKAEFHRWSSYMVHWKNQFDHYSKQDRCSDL
Sequence of Nuclear receptor subfamily 1 group I member 2 (Homo sapiens) (O75469 whole entry, looked up): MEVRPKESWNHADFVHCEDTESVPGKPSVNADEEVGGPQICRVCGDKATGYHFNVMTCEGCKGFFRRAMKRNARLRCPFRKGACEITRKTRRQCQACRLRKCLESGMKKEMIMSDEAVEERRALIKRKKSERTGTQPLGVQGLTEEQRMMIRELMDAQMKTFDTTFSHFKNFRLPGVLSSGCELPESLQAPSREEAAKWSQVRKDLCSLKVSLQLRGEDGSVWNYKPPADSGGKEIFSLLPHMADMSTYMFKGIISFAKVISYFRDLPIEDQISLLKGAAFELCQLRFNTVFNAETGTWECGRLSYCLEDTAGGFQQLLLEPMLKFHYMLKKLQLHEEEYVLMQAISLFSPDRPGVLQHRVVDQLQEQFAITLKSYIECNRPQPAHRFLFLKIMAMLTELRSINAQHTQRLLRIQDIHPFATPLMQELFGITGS
Sequence of Thyrotropin-releasing hormone receptor (Homo sapiens) (P34981 whole entry, looked up): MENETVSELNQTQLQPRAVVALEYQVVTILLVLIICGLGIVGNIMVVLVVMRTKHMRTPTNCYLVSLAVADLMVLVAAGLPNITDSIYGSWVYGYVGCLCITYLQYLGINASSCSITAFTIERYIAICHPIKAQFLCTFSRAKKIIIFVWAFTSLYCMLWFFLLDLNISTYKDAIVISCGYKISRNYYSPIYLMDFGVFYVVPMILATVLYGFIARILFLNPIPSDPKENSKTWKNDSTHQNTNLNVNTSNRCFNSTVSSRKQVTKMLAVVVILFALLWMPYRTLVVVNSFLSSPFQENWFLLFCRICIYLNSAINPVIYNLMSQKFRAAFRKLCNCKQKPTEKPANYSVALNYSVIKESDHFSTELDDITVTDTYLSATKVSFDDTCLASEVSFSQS
Sequence of Nuclear receptor subfamily 1 group I member 2 (Rattus norvegicus) (Q9R1A7 whole entry, looked up): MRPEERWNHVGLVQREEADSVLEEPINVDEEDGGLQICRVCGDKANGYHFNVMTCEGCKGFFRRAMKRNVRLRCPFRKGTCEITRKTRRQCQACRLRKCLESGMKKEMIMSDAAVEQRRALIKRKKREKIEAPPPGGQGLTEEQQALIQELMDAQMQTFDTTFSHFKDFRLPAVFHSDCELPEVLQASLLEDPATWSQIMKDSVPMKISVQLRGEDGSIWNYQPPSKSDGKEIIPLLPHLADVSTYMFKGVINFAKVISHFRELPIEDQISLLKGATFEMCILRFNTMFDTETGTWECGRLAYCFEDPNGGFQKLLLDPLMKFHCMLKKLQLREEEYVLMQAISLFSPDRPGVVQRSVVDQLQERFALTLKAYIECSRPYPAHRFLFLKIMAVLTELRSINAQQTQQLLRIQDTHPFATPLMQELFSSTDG

As for `CCCC1CCCCN1` (stereo unspecified), the Potency entry in [1], in [2], in test [3], in [4], in test [5] and in test [6] was “inactive” throughout. For the same compound, the Potency entry in test [8], in [10], in test [11], in test [12], in [13] and in test [14] was “inactive” throughout. Also, the Potency result in [15], in test [18] and in test [19] was “inactive” throughout. For the same compound, the result in [7], in test [9] and in [17] was inactive. The max activation in test [16] is -2.95%.
For `COc1ccc(C(O)(c2cncnc2)C2CC2)cc1` (stereo unspecified), the Potency result in test [1], in [2], in test [3], in test [20], in test [5] and in test [6] was “inactive” each time. The Potency entry in test [8], in [10], in test [11], in test [12], in test [13] and in test [14] was “inactive” each time. Besides, the Potency result in test [15] and in test [19] was “inactive” in each case. Besides, the compound was called inactive in [7] and in test [9].
Take `Cc1ccc2c(C)cccc2c1`: the Potency entry in test [1], in test [2], in [3], in test [20], in test [4] and in test [5] was “inactive” in each case. The Potency entry in test [6], in test [8], in test [10], in test [11], in test [12] and in [13] was “inactive” in each case. Besides, the Potency entry in test [14], in [15] and in test [19] was “inactive” each time. Further, the call in test [9] was inactive.
Turning to `O=C(Cc1ccccc1)c1ccccc1`, the Potency result in [1], in [2], in [3], in [20], in [4] and in [6] was “inactive” throughout. Besides, the Potency entry in test [8], in [10], in test [11], in test [12], in test [13] and in test [14] was “inactive” in each case. Moreover, the Potency entry in test [19] is “inactive”. Also, the outcome in test [7] and in [9] was inactive. In addition, in test [15], the Potency is 61.1 µM (active).
Consider `COc1cc(CC#N)cc(OC)c1OC`, for which the Potency result in test [1], in test [2], in test [3], in [20], in test [4] and in [5] was “inactive” each time. Besides, the Potency result in test [6], in [8], in test [10], in test [11], in [12] and in test [13] was “inactive” in each case. Besides, the Potency entry in [14], in [15] and in test [19] was “inactive” throughout. In addition, the call in test [9] was inactive.
`CCOC(=O)NC(O)C(Cl)(Cl)Cl` (stereo unspecified): the Potency result in test [1], in test [2], in test [3], in [20], in test [4] and in test [5] was “inactive” throughout. Further, the Potency entry in [6], in [10], in [11], in test [12], in test [13] and in test [14] was “inactive” throughout. Moreover, the Potency result in test [15], in [18] and in [19] was “inactive” in each case. The max activation in test [16] was -1.22%. For the same compound, the compound was classed as inactive in test [17].
In the case of `C=CC(=O)OCC`, the Potency result in [1], in [2], in test [3], in [20], in test [4] and in test [6] was “inactive” throughout. The Potency result in test [8], in test [10], in [11], in test [12], in test [13] and in test [14] was “inactive” in each case. Also, the Potency result in test [15] and in test [19] was “inactive” each time. The call in test [7] and in test [9] was inactive.

The record behind these values is PubChem BioAssay (Tox21).
